High-throughput results (PubChem BioAssay)
S1P4 antag = blocks the human S1P4 receptor. S1P4-expressing cells, antagonist mode, reporter read-out. inhibition, % at 4.98 µM. 220,000 compounds, 0.26% hits; in the data active means inhibition above about 29%
ROMK primary = modulators of human ROMK potassium channel; B-score at 10 µM; Tet-inducible ROMK, thallium flux fluorescence; actives lie on both sides; 130,000 compounds, 2% hits;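 active means signal ratio slope over the read window, or its plate-corrected B-score, at least 3 SD from the plate mean, either direction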;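 further: B-score of the F/F0 ratio slope over 7 to 12 s after thallium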
Cl transport mod = modulates chloride dependent transport by human KCC2; 190,000 compounds, 2.2% hits; KCC2 cells, thallium flux FluoZin-2 fluorescence; B-score of Tl+ flux slope (higher = more flux/activation; lower = inhibition) at 10 µM; AID 1456;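 active means thallium flux slope and its plate-corrected score both differing from the plate sample mean at a set confidence after two filtering rounds, in either direction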;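 further: slope of fluorescence scaled to starting intensity during 10 to 20 s after thallium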
Target sequence (Q9H2X9 whole entry, looked up): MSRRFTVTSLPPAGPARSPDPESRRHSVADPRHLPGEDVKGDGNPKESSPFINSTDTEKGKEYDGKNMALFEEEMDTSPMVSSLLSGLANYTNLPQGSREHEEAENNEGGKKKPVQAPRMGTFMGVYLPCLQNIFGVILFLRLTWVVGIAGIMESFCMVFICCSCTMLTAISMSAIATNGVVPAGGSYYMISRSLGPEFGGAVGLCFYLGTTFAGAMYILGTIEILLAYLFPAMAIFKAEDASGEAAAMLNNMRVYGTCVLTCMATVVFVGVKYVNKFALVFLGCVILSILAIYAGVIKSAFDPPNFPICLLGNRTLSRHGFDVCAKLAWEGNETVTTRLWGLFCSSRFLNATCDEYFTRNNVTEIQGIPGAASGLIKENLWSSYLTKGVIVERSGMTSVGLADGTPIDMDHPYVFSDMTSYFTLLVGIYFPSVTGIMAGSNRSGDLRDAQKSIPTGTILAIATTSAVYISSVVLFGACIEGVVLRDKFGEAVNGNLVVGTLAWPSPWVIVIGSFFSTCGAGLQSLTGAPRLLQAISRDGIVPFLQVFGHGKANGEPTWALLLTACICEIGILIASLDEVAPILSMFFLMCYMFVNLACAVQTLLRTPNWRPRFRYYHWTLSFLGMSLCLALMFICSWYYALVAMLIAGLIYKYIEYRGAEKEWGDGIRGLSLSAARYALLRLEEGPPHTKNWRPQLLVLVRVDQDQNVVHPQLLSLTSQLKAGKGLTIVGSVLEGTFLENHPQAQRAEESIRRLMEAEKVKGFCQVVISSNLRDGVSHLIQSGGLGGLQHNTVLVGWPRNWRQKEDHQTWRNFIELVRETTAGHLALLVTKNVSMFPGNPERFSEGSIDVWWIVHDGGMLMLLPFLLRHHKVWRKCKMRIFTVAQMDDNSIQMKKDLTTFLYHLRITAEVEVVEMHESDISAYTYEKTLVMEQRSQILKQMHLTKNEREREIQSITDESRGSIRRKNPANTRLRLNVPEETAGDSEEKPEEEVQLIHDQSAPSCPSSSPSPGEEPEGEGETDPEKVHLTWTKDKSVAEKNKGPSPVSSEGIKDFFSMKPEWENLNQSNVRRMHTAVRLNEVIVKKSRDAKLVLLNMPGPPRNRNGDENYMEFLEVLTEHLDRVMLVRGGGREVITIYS
RAM inhibit = inhibitors of the yeast RAM network; inhibition, % at 50 µM; 190,000 compounds, 1.8% hits; AID 868; S. cerevisiae dse1pr::URA3 reporter, 5-FOA growth OD615, 2 d; analog-sensitive cbk1-as2 kinase mutant strain;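 active means inhibition above a set limit, 3 SD over mean compound inhibition, cut at about 8.4% in these data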;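 further: inhibition rescues growth on 5-FOA so higher OD means more RAM inhibition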
S1P4 ag = activates the human S1P4 receptor | O95977 | S1P4-expressing cell line, agonist reporter assay | activation, % at 4.98 µM | 220,000 compounds, 0.35% hits; in the data active means activation above about 11%
S1P3 antagonist = antagonists of human S1P3 receptor | Q99500 | inhibition, % at 4.98 µM | AID 485 | 170,000 compounds, 0.27% hits | CHO S1P3 NFAT-BLA reporter, FRET fluorescence, antagonist mode;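 active means inhibition above the plate cutoff, the mean inhibition of test wells on that plate plus 3 SD, cut at about 28% in these data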;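 further: cells challenged with S1P at its EC80 of 0.8 µM; blue over green emission ratio from cleaved BLA substrate after 4 h stimulation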
KCC2 secondary = confirmation of human KCC2 transport modulators. shares compounds with Cl transport mod. HEK293-KCC2, thallium flux, FluoZin2 fluorescence; hits give high values. normalised thallium flux (F/F0 slope) at 10 µM. 3,700 compounds, 15% hits. AID 1713;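 active means thallium flux slope above the same plate's solvent-only control mean plus 3 SD; inconclusive means the two replicate wells disagree; inactive means no significant difference from solvent-only control wells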
KCC2 bumet counter = bumetanide-insensitive thallium flux in KCC2 cells with ouabain, counter-screen. shares compounds with Cl transport mod. HEK293-KCC2 + bumetanide/ouabain, thallium flux FluoZin2; hits give high values. normalized thallium flux at 10 µM. 3,700 compounds, 49% hits. AID 1714;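 active means thallium entry rate above the same plate's blocked-transporter control wells by more than 3 SD; inconclusive means the two repeat wells disagree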;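 further: raw slope of fluorescence over initial fluorescence between 10 and 20 s after thallium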
KCC2 secondary2 = confirmation of human KCC2 transport modulators. shares compounds with Cl transport mod. HEK293-KCC2, thallium flux FluoZin2 fluorescence; actives lie on both sides; F/F0 rise rate, 10–20 s post-thallium. normalized thallium flux at 10 µM. 3,700 compounds, 23% hits. AID 1715;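 active means thallium flux slope more than 3 SD above or below the plate's solvent-only control mean, mostly below; inconclusive means the two repeat wells disagreed; inactive means no significant shift from solvent-only controls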
HEK counter1 = parental HEK flux effect, counter-screen; HEK293 parental cells, thallium flux FluoZin2, ouabain; baseline-ratio fluorescence slope, 10–20 s after thallium; 3,700 compounds, 46% hits; AID 1716; thallium flux rate (normalised fluorescence) at 10 µM; shares compounds with Cl transport mod;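 active means thallium flux rate significantly above the same plate's solvent-only control wells, beyond their mean plus 3 SD; inconclusive means the two replicate wells gave conflicting results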
KCC2 ouabain = confirmation of human KCC2 modulators with ouabain; shares compounds with Cl transport mod; HEK293-KCC2, thallium flux FluoZin2 fluorescence; bidirectional: low = inhibitor, high = activator; raw Tl+ flux slope (below DMSO = inhibition, above = activation) at 10 µM; 3,700 compounds, 48% hits; AID 1717;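 active means thallium flux slope beyond 3 SD from same-plate DMSO control mean in most replicates, usually higher, sometimes lower; inconclusive means repeat tests gave conflicting results; inactive means no significant difference from controls in most replicates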;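 further: slope of initial-normalized fluorescence between seconds 10 and 20 after thallium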
HEK counter2 = parental HEK flux effect, counter-screen 2; thallium flux slope at 10 µM; 3,700 compounds, 33% hits; shares compounds with Cl transport mod; AID 1718; HEK293 parental, thallium flux FluoZin-2 fluorescence slope;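 active means thallium flux slope above the same plate's solvent-control mean plus 3 SD in both duplicate wells; inconclusive means duplicate wells that disagreed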;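 further: run without ouabain in cells lacking the KCC2 cotransporter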
Large screens that a line does not name were inactive (follow-up assays come after a bar, where shown). Most compounds without a hit are left out; they make up all but 5.1% or so of the library.

Cc1ccc(-c2csc3ncn(Cc4ccc(C(=O)O)cc4)c(=O)c23)cc1C	none (no result: ROMK primary)
O=C(Nc1ccc2c(c1)C(=O)NC2=O)c1ccc2ncsc2c1	none
CC1(OC(=O)CCc2ccccc2)C(=O)C=C2C=C(c3ccc(C#N)cc3)N(Cc3ccccc3)C=C2C1=O (stereo unspecified)	none (no result: S1P4 antag, ROMK primary, RAM inhibit, S1P4 ag, S1P3 antagonist)
CCOC(=O)N1CCN(C(=O)COc2ccc(S(=O)(=O)NCC(C)C)cc2C)CC1	none (no result: Cl transport mod, S1P3 antagonist) | KCC2 secondary inactive | KCC2 bumet counter inactive | KCC2 secondary2 inactive | HEK counter1 inactive | KCC2 ouabain inactive | HEK counter2 inactive
O=C(Nc1cccnc1)c1ccc(COc2ccccc2Br)o1	Cl transport mod -5 (no result: ROMK primary) | KCC2 secondary inactive | KCC2 bumet counter inactive | KCC2 secondary2 0.022 | HEK counter1 inactive | KCC2 ouabain inconclusive | HEK counter2 inactive
COCCN1C(=O)C(O)=C(C(=O)c2ccco2)C1c1cccc(Oc2ccccc2)c1 (stereo unspecified)	Cl transport mod -6.9 (no result: ROMK primary) | KCC2 secondary inactive | KCC2 bumet counter inactive | KCC2 secondary2 inconclusive | HEK counter1 0.0063 | KCC2 ouabain 0.017 | HEK counter2 inactive
Cc1cc(SCC(=O)NC(=O)NCc2ccco2)nc2c(C)cccc12	Cl transport mod 4.4 (no result: ROMK primary) | KCC2 secondary inactive | KCC2 bumet counter 0.0063 | KCC2 secondary2 inactive | HEK counter1 0.019 | KCC2 ouabain inconclusive | HEK counter2 0.016
CC/C(C)=N/Nc1nc(-c2cc3cccc(OC)c3oc2=O)cs1	none (no result: ROMK primary, RAM inhibit)
C=CCN(CC=C)C(=S)NC(=O)c1ccc(OC)cc1	Cl transport mod 71 | KCC2 secondary 0.053 | KCC2 bumet counter 0.12 | KCC2 secondary2 0.09 | HEK counter1 0.099 | KCC2 ouabain 0.093 | HEK counter2 0.096
O=C(NNc1nc(-c2ccccc2)cs1)c1cccs1	Cl transport mod -3.77 (no result: RAM inhibit) | KCC2 secondary inactive | KCC2 bumet counter inactive | KCC2 secondary2 0.0258 | HEK counter1 inactive | KCC2 ouabain 0.0149 | HEK counter2 inactive
S=c1[nH]nc(-c2ccccn2)n1/N=C/c1ccccc1	none
CC1(C)Cc2nc(Cl)c(C(N)=O)cc2CO1	none (no result: RAM inhibit)
COc1cccc(/C=C/C(=O)c2cccc([N+](=O)[O-])c2)c1	none
Cc1cnc(NC(=O)CSc2nnc(Cc3ccccc3)o2)s1	Cl transport mod -4.4 (no result: ROMK primary) | KCC2 secondary inactive | KCC2 bumet counter inactive | KCC2 secondary2 0.021 | HEK counter1 inactive | KCC2 ouabain inconclusive | HEK counter2 inactive
O=C(O)C/C(=C\c1ccc(N2CCOCC2)c([N+](=O)[O-])c1)c1nc2ccccc2s1	none (no result: ROMK primary, Cl transport mod, RAM inhibit)
Cc1ccc(Cc2c[nH]c(=S)s2)cc1	Cl transport mod 194 (no result: ROMK primary) | KCC2 secondary inconclusive | KCC2 bumet counter 0.14 | KCC2 secondary2 0.11 | HEK counter1 0.11 | KCC2 ouabain 0.14 | HEK counter2 0.099
COc1ccc(OC)c(NC(=O)C(=O)NCc2ccncc2)c1	none (no result: ROMK primary)
Clc1ccc(-c2c(C3=NCCCN3)nnn2-c2ccc(Cl)cc2)cc1	none (no result: ROMK primary, RAM inhibit)
COC(=O)C1CCN(Cc2cn(-c3ccccc3)nc2-c2ccc3c(c2)OCO3)CC1	Cl transport mod -5.83 | KCC2 secondary inactive | KCC2 bumet counter inactive | KCC2 secondary2 inactive | HEK counter1 inactive | KCC2 ouabain inactive | HEK counter2 inactive
CC(CCc1ccccc1)NC(=S)NC(=O)c1ccco1 (stereo unspecified)	Cl transport mod 103 | KCC2 secondary 0.0352 | KCC2 bumet counter 0.0904 | KCC2 secondary2 0.0701 | HEK counter1 0.0701 | KCC2 ouabain 0.0758 | HEK counter2 0.0683
CCN(CC)S(=O)(=O)c1ccc2oc(C(=O)N3CCc4ccccc4C3)c(C)c2c1	none
O=C(CSc1cccc2cccnc12)Nc1ccc(S(=O)(=O)N2CCOCC2)cc1	Cl transport mod 9.57 (no result: ROMK primary, RAM inhibit) | KCC2 secondary inactive | KCC2 bumet counter 0.0196 | KCC2 secondary2 inactive | HEK counter1 0.0156 | KCC2 ouabain inconclusive | HEK counter2 0.0135
Cc1ccc(OCCSc2ncnc3sc(C)c(C)c23)cc1C	none (no result: ROMK primary, Cl transport mod, S1P3 antagonist) | KCC2 secondary 0.014 | KCC2 bumet counter 0.042 | KCC2 secondary2 inactive | HEK counter1 inconclusive | KCC2 ouabain inconclusive | HEK counter2 0.013
O=C(NCc1cccnc1)c1csc2c1CCCC2	none (no result: ROMK primary)
CCCCOc1ccccc1C1C(C(=O)OC)=C(C)N(C)C(C)=C1C(=O)OC	none (no result: ROMK primary)
O=C(NCc1cccnc1)c1ccc(COc2ccccc2Br)o1	Cl transport mod -4.7 (no result: ROMK primary) | KCC2 secondary inactive | KCC2 bumet counter inactive | KCC2 secondary2 0.029 | HEK counter1 inactive | KCC2 ouabain 0.014 | HEK counter2 inactive
CCN(CC)CCSc1nc2ccccc2c(=S)n1-c1ccccc1	Cl transport mod 2.77 (no result: ROMK primary) | KCC2 secondary inactive | KCC2 bumet counter inactive | KCC2 secondary2 inactive | HEK counter1 inactive | KCC2 ouabain inactive | HEK counter2 inactive
Cc1ccc(C)c(NC(=S)NNC(=O)c2csc(C)c2C)c1	Cl transport mod 11 (no result: ROMK primary) | KCC2 secondary 0.016 | KCC2 bumet counter 0.041 | KCC2 secondary2 inactive | HEK counter1 0.04 | KCC2 ouabain 0.042 | HEK counter2 0.015
O=C(CSc1nnnn1-c1ccccc1)Nc1nsc(-c2ccccc2)n1	Cl transport mod -6.3 (no result: ROMK primary) | KCC2 secondary inactive | KCC2 bumet counter inactive | KCC2 secondary2 0.024 | HEK counter1 inactive | KCC2 ouabain inactive | HEK counter2 inactive
Cc1ccc(-c2ccc(CCC(=O)O)n2C(C)C)cc1	Cl transport mod -4.4 (no result: ROMK primary) | KCC2 secondary inactive | KCC2 bumet counter inactive | KCC2 secondary2 inactive | HEK counter1 inactive | KCC2 ouabain inactive | HEK counter2 inactive
CCOC(=O)Cn1nc(C)c(NC(=O)COc2ccc(C)c(C)c2)c1C	none (no result: ROMK primary, RAM inhibit)
NC(=O)CSc1nc2cc3c(cc2c(=O)n1CCCC(=O)NCc1ccc2c(c1)OCO2)OCO3	none (no result: ROMK primary, Cl transport mod, S1P3 antagonist)
